Test results reported in PubChem BioAssay.
“And” between values parts separate entries of the source, which are not always exact repeats. Equal entries are not always repeated. The source holds several records for some structures; these can differ, active in one and inactive in another. The source made the active and inactive calls. Unless noted, how the calls were made is not given here.

How the values were obtained:
[1] = system: Wnt5a (protein binding on small-molecule microarray); assay: small molecules binding Wnt5a protein – biophysical, small-molecule microarray, 635/667 nm fluorescence, primary screen (AID 1142); conditions: 635 nm fluorescence, higher = more signal;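 further: fluorescence read at 667 nm with signal to noise per printed feature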
[2] = ATP-based viability of Huh7 replicon cells – cell-based, CellTiter-Glo luminescence, basal, 48 h, cytotoxicity control for HCV replication inhibitor project, primary screen (AID 1143); conditions: higher = more signal, called active from +8 up or from −8 down;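 further: Huh7 hepatoma cells carrying a hepatitis C replication reporter with no stimulus; test concentration not given here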
[3] = Pseudomonas biofilm growth suppression – PAO1 strain, BacTiter-Glo luminescence, LB-PBS, primary screen (AID 1144); conditions: P. aeruginosa PAO1 biofilm, 12 h, higher = more signal
[4] = basal CRE-LacZ reporter activity in PC12 – cell-based, unstimulated, primary screen (AID 1145); conditions: no forskolin, luminescence, 4.5 h, higher = more signal, called active from +8 up or from −8 down
[5] = forskolin-driven CRE-LacZ activity in PC12 – cell-based, CRE-LacZ reporter, forskolin-stimulated, primary screen (AID 1146); conditions: luminescence, 4.5 h, higher = more signal, called active from +8 up or from −8 down;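 further: PC12 cells with 6xCRE LacZ reporter stimulated by forskolin 10 µM; beta-galactosidase reporter signal reflecting CREB driven transcription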
[6] = molecular target: Streptavidin (Streptomyces avidinii) (UniProt P22629); assay: compounds binding control protein streptavidin – biophysical, small-molecule microarray, 635/667 nm fluorescence, artefact control for SMM compound annotation, primary screen (AID 1147); conditions: higher = more signal;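 further: signal reflects streptavidin binding to arrayed compounds as a control protein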
[7] = probe aInhba binding on compound microarray – biochemical, small-molecule microarray, 635/667 nm fluorescence, primary screen (AID 1148); conditions: higher = more signal;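 further: score merges 667nm spot fluorescence with signal-to-noise for antibody binding to printed compounds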
Torsin-1A (Homo sapiens) [8] = molecular target: Torsin-1A (Homo sapiens) (UniProt O14656); assay: TOR1A wild-type binding on microarray – cell lysate, small-molecule microarray, lysate, 635/667 nm, primary screen (AID 1149); conditions: COS7 hTOR1A-WT lysate, 635 nm fluorescence, higher = more signal
Torsin-1A (Homo sapiens) [9] = molecular target: Torsin-1A (Homo sapiens) (UniProt O14656); assay: torsin A mutant lysate binding on microarrays – cell lysate, small-molecule microarray, COS7 lysate, 635/667 nm fluorescence, primary screen (AID 1150); conditions: COS7 hTOR1A mutant lysate, 635 nm fluorescence, higher = more signal;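 further: score pools 667 nm emission and signal to noise measuring lysate protein binding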
[10] = system: Sonic hedgehog protein (Shh); assay: Sonic hedgehog microarray binding compounds – biochemical, small-molecule microarray, 635/667 nm fluorescence, primary screen (AID 1151); conditions: 635 nm fluorescence, higher = more signal;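 further: Shh protein binding to compounds spotted on small-molecule microarray slides; score combines spot fluorescence intensity with signal-to-noise across triplicate slides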
[11] = optical density shifts of acrAB sulA E. coli – strain DRC41, OD650, 48 h, E. coli filamentation inducer project, primary screen (AID 1152); conditions: higher = more signal, called active from +8 up or from −8 down;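 further: E. coli MC1000 strain DRC41 lacking acrAB efflux pump and sulA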
[12] = probe aLefty1 binding on compound microarray – biochemical, small-molecule microarray, 635/667 nm fluorescence, primary screen (AID 1153); conditions: higher = more signal;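 further: score merges spot fluorescence with signal-to-noise ratio from the scanned slide images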
[13] = plasmodial surface anion channel blockers, osmotic lysis – cell-based, P. falciparum Indochina, OD700, 1 h, primary screen (AID 1154); conditions: P. falciparum Indochina infected RBC osmotic lysis, higher = more signal, called active from +8 up or from −8 down
[14] = plasmodial surface anion channel blockers, osmotic lysis – cell-based, P. falciparum Indochina, OD700, 2 h, primary screen (AID 1155);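 further: lysis reports solute entry through the parasite surface anion channel PSAC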; conditions: P. falciparum Indochina infected erythrocytes, higher = more signal, called active from +8 up or from −8 down
[15] = changes in parasitized red cell lysis, either direction – P. falciparum Indochina, OD700, 3 h, PSAC antagonist project, primary screen (AID 1156); conditions: P. falciparum-infected erythrocytes, osmotic lysis, higher = more signal, called active from +8 up or from −8 down
[16] = plasmodial surface anion channel blockers, osmotic lysis – cell-based, P. falciparum Indochina, OD700, 18 h, primary screen (AID 1157); conditions: P. falciparum Indochina infected erythrocytes, osmotic lysis OD700, 18 h; higher = more signal, called active from +8 up or from −8 down
[17] = S6 kinase pathway phospho-S6 level changes – cell-based, A549, cytoblot, luminescence, serum-stimulated, primary screen (AID 1158); conditions: 5 h, higher = more signal;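 further: serum-stimulated A549 lung adenocarcinoma cells; signal is phosphorylated S6 detected by cytoblot immunostaining with HRP secondary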
[18] = molecular target: NADPH oxidase 2 (Homo sapiens) (UniProt P04839); assay: compounds shifting NOX2 Amplex Red fluorescence – cell-based, HEK293-NOX2, PMA-stimulated, NOX inhibitor project, primary screen (AID 1159); conditions: 45 min, higher = more signal, called active from +8 up or from −8 down; further: test concentration not given here
[19] = molecular target: NADPH oxidase 4 (Homo sapiens) (UniProt Q9NPH5); assay: compounds shifting NOX4 Amplex Red fluorescence – cell-based, HEK293-NOX4, tetracycline-induced, NOX inhibitor project, primary screen (AID 1160); conditions: HEK293-NOX4, Amplex Red H2O2 fluorescence, 45 min; higher = more signal, called active from +8 up or from −8 down
[20] = molecular target: NADPH oxidase 5 (Homo sapiens) (UniProt Q96PH1); assay: compounds shifting NOX5 Amplex Red fluorescence – cell-based, HEK293-NOX5, NOX inhibitor project, primary screen (AID 1161); conditions: HEK293-NOX5, ionomycin, 45 min, higher = more signal
Sequence of NADPH oxidase 5 (Homo sapiens) (Q96PH1 whole entry, looked up): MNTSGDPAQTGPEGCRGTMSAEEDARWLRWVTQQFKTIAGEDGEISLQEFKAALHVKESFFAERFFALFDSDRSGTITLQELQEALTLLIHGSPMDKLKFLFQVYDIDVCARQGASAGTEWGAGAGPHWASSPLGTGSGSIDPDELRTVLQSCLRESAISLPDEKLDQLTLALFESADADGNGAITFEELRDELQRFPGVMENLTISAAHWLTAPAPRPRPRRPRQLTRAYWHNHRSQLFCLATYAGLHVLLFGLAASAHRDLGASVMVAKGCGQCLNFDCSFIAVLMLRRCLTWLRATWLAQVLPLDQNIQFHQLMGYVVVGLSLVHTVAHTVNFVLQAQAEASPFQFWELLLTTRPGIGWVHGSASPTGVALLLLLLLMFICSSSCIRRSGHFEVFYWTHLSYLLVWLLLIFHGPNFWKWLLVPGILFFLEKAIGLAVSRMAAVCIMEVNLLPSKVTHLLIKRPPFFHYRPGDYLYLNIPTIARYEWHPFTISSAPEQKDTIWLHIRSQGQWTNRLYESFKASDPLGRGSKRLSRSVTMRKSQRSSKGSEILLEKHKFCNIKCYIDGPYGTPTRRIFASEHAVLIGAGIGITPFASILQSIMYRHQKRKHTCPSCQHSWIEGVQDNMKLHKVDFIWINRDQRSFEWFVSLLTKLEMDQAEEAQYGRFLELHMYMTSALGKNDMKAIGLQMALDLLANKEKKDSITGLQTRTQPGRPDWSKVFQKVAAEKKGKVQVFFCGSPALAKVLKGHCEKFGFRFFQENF

Sequence of NADPH oxidase 4 (Homo sapiens) (Q9NPH5 whole entry, looked up): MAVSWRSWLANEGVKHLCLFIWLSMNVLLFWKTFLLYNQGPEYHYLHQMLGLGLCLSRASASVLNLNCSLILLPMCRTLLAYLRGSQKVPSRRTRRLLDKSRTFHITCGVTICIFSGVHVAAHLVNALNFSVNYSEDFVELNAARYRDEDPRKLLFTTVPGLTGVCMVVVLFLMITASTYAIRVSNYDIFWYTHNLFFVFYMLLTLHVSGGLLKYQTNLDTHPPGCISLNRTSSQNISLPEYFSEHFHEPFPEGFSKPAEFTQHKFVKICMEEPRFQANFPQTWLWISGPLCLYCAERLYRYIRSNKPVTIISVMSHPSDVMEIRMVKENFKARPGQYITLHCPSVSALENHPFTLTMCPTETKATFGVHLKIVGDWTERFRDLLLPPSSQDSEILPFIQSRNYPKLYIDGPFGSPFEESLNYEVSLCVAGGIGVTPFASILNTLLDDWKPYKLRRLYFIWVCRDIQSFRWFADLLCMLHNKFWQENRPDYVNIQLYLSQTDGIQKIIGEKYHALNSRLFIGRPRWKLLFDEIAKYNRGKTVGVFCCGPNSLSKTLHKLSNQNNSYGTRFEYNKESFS
Sequence of Streptavidin (Streptomyces avidinii) (P22629 whole entry, looked up): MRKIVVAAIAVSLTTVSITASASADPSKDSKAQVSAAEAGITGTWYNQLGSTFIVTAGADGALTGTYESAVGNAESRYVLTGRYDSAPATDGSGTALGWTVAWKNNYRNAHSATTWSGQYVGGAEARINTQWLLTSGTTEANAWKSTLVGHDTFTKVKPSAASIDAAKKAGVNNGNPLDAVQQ
Sequence of Torsin-1A (Homo sapiens) (O14656 whole entry, looked up): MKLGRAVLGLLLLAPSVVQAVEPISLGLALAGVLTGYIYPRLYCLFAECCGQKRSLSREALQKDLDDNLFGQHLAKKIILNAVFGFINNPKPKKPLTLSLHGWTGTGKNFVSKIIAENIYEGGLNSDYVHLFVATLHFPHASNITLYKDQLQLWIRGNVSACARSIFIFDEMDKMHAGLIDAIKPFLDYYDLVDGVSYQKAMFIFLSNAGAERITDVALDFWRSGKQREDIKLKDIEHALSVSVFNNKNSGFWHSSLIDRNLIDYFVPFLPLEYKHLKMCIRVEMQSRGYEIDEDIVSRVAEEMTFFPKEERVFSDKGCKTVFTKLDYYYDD
Sequence of NADPH oxidase 2 (Homo sapiens) (P04839 whole entry, looked up): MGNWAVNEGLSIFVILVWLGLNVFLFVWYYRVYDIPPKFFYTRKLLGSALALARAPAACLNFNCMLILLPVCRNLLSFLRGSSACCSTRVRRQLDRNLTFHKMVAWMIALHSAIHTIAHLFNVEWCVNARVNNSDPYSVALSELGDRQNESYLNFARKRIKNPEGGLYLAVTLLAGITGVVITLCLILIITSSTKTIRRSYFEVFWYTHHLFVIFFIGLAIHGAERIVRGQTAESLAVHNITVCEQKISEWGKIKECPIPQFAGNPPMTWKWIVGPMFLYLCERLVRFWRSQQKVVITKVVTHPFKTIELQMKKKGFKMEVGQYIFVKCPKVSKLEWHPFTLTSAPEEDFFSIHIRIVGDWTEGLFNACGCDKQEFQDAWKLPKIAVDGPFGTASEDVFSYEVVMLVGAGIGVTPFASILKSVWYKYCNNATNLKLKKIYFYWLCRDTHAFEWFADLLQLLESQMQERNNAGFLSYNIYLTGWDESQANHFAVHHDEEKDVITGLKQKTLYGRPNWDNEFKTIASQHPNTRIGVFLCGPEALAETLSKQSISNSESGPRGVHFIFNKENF

Structure (SMILES) | composite z-score [1] | z-score [2] | z-score [3] | z-score [4] | z-score [5] | composite z-score [6] | composite z-score [7] | composite z-score (Torsin-1A (Homo sapiens) [8]) | composite z-score (Torsin-1A (Homo sapiens) [9]) | composite z-score [10] | z-score [11] | composite z-score [12] | z-score [13] | z-score [14] | z-score [15] | z-score [16] | z-score [17] | z-score [18] | z-score [19] | z-score [20]
COC(=O)C1=C2N(Cc3ccccc3)C(C)=C(C(=O)OC)[C@@H](c3ccccc3)N2C(=O)[C@](O)(C(=O)OC)C1 | -0.0382 and -0.0845 | -0.124 (inactive) and 0.0688 (inactive) | 0.917 (inactive) and -0.22 (inactive) | 2.08 (inactive) and 1.8 (inactive) | -1.03 (inactive) and -0.435 (inactive) | -0.302 and -0.327 | -0.0736 and -0.0895 | 1.04 and 2.21 | 0.42 and 3.89 | 0.71 and 0.673 | 0.33 (inactive) and -0.579 (inactive) | -0.0694 and -0.189 | 1.6 (inactive) and 0.553 (inactive) | 1.02 (inactive) and 0.676 (inactive) | 0.878 (inactive) and -0.159 (inactive) | 0.468 (inactive) and 0.318 (inactive) | -0.482 and -0.524 | 0.258 (inactive) and 0.184 (inactive) | 0.64 (inactive) and 0.0139 (inactive) | 0.932 and 0.724
O=C1C[C@]2(c3ccc([N+](=O)[O-])cc3)C(=O)N(Cc3ccccc3)c3cc(CO)ccc3[C@H]2N1C1CCCCC1 | 0.0771 and 0.551 | 0.282 (inactive) and -5.67 (inactive) | -0.19 (inactive) and -0.334 (inactive) | -0.348 (inactive) and -0.152 (inactive) | 1.03 (inactive) and -0.885 (inactive) | -0.286 and -0.157 | -0.249 and 0.163 | 0.251 and 0.0218 | 0.22 and -0.0773 | 0.837 and 1.22 | 0.128 (inactive) and 0.873 (inactive) | -0.221 and -0.0626 | 0.164 (inactive) and 11.5 (active) | -0.198 (inactive) and 1.01 (inactive) | -0.57 (inactive) and 4.35 (inactive) | -0.434 (inactive) and -0.166 (inactive) | 0.483 and 2.97 | 0.139 (inactive) and 1.55 (inactive) | 0.644 (inactive) and -1.56 (inactive) | -0.416 and -0.385
C=C[C@@H](C)[C@@H](O)c1ccc(O)c2ccccc12 | 0.0168 and -0.729 | 0.61 (inactive) and -1.13 (inactive) | -0.647 (inactive) and -0.589 (inactive) | 2.68 (inactive) and -0.3 (inactive) | 3.22 (inactive) and 5.31 (inactive) | -1.28 and -0.645 | -0.304 and -0.278 | -1.2 and -1.52 | -1.14 and -0.798 | -0.103 and 0.297 | -0.433 (inactive) and 0.891 (inactive) | -0.194 and -0.0851 | 0.837 (inactive) and 2.36 (inactive) | -0.0805 (inactive) and 0.389 (inactive) | -0.718 (inactive) and 0.0336 (inactive) | 0.205 (inactive) and 1.19 (inactive) | -0.565 and 0.273 | -5.58 (inactive) and -5.73 (inactive) | -0.616 (inactive) and -1.33 (inactive) | 1.95 and 1.31
C=CCN(CCCC)C(=O)C1N(CCCCCCO)C(=O)C2C(C(=O)O)C3C=CC21O3 (stereo not given) | -0.718 and -0.319 | 0.427 (inactive) and 0.424 (inactive) | 0.759 (inactive) and 2.36 (inactive) | 0.0645 (inactive) and -0.769 (inactive) | 0.149 (inactive) and 0.147 (inactive) | -1.46 and -1.12 | -0.35 and -0.312 | 1.31 and -1.36 | -2.04 and -2.49 | -1.18 and -1.43 | -0.91 (inactive) and -0.81 (inactive) | -0.31 and -0.101 | 0.153 (inactive) and -0.368 (inactive) | -0.0395 (inactive) and 0.354 (inactive) | -0.661 (inactive) and -0.802 (inactive) | -0.11 (inactive) and -0.0605 (inactive) | -0.686 and -0.762 | 0.634 (inactive) and 0.835 (inactive) | -0.159 (inactive) and -0.18 (inactive) | 0.75 and 1.01
Cc1ccc(S(=O)(=O)OC[C@@H]2CN3[C@@H](CC[C@@H](C)[C@@H]3c3ccc(Br)cc3)C(=O)O2)cc1 | 0.225 and 0.0286 | 0.0308 (inactive) and -0.565 (inactive) | 0.152 (inactive) and -0.0678 (inactive) | 0.471 (inactive) and 1.22 (inactive) | 0.599 (inactive) and -0.853 (inactive) | 0.197 and 0.0059 | -0.0736 and 0.0173 | 0.478 and 0.543 | 0.244 and 0.594 | 0.566 and 0.616 | 0.0029 (inactive) and -0.348 (inactive) | -0.134 and -0.144 | 2.52 (inactive) and 4.44 (inactive) | 0.0068 (inactive) and 1.78 (inactive) | -0.414 (inactive) and 0.812 (inactive) | -0.0954 (inactive) and 0.932 (inactive) | -0.834 and 0.119 | 1.24 (inactive) and 0.787 (inactive) | 0.37 (inactive) and -0.0143 (inactive) | 0.0798 and 0.702
